Laboratory results from publication PMC12820563, “FoxP3 forms a head-to-head dimer in vivo and stabilizes its multimerization on adjacent microsatellites”.
Whole data set: some 16,000 sequences, median “rpm ratio (pull-down/input)” near 0.5, cut for the highest 2% near 5.5. This is one part of a sample in which the highest values are shown more often than they occur.

The sequences below were run against T1, MBP-FoxP3dN (Mus musculus, UniProt Q99JB6 188-423) (assay: PD-seq (MBP pull-down with sequencing); 20 mM Tris-HCl pH 7.5, 100 mM NaCl, 1.5 mM MgCl2, 0.4 uM protein, 0.1 uM dsDNA library, 30 min, room temperature, amylose pull-down; high values mean tight binding). Settings: protein: recombinant; tags: His6-MBP; chain copies: 2; dsDNA, one strand shown.
T1 sequence: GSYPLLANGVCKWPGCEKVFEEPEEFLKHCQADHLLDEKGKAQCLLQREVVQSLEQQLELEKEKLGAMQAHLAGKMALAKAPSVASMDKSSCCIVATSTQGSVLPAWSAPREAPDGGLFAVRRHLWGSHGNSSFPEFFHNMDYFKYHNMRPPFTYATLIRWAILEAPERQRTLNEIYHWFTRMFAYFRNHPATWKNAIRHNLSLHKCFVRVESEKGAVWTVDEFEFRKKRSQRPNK
In short: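 A fragment of mouse FoxP3 or FoxP1 without its N-terminus, carrying a His6-MBP tag and produced in E. coli, was combined at 0.4 µM with a 0.1 µM degenerate double-stranded DNA library filled in with Klenow. The mixture sat for 30 min at room temperature in Tris pH 7.5 buffer containing NaCl and MgCl2. Protein–DNA complexes were captured on amylose resin, washed three times, and the DNA was freed with proteinase K, barcoded by PCR and sequenced on Illumina. Binding is expressed as reads-per-million enrichment of pull-down over input, with replicates pooled.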

Row | Sequence | binding signal
1 | GATGATTGTTCTCCCAGCTGATGAATTCTCCCACTCGAGTAAACAAATTTTCCTAATCTTTCTGTTCAAGCGCCATCTAC | 0.246 RPM ratio (pull-down/input)
2 | GATGATTGTTCTCCCAGCTGATGAATTGCTCAGATCGAGTAAACAAATTTTCCTAATCTTTCTGTTCAAGCGCCATCTAC | 0.345 RPM ratio (pull-down/input)
3 | GATGATTGTTCTCCCAGCTGATGAATTGTATCTGTCGAGTAAACAAATTTTCCTAATCTTTCTGTTCAAGCGCCATCTAC | 1.2 RPM ratio (pull-down/input)
4 | GATGATTGTTCTCCCAGCTGATGAATTTGTTGCTTCGAGTAAACAAATTTTCCTAATCTTTCTGTTCAAGCGCCATCTAC | 6.86 RPM ratio (pull-down/input)
5 | GATGATTGTTCTCCCAGCTGATGAATTTCATGATTCGAGTAAACAAATTTTCCTAATCTTTCTGTTCAAGCGCCATCTAC | 0.692 RPM ratio (pull-down/input)
6 | GATGATTGTTCTCCCAGCTGATGAATTGGTAGCTTCGAGTAAACAAATTTTCCTAATCTTTCTGTTCAAGCGCCATCTAC | 0.798 RPM ratio (pull-down/input)
7 | GATGATTGTTCTCCCAGCTGATGAATTGTTTTCGTCGAGTAAACAAATTTTCCTAATCTTTCTGTTCAAGCGCCATCTAC | 3.95 RPM ratio (pull-down/input)
8 | GATGATTGTTCTCCCAGCTGATGAATTTATTGTTTCGAGTAAACAAATTTTCCTAATCTTTCTGTTCAAGCGCCATCTAC | 6.4 RPM ratio (pull-down/input)
9 | GATGATTGTTCTCCCAGCTGATGAATTCTATAGCTCGAGTAAACAAATTTTCCTAATCTTTCTGTTCAAGCGCCATCTAC | 0.43 RPM ratio (pull-down/input)
10 | GATGATTGTTCTCCCAGCTGATGAATTATATGCGTCGAGTAAACAAATTTTCCTAATCTTTCTGTTCAAGCGCCATCTAC | 1.07 RPM ratio (pull-down/input)
11 | GATGATTGTTCTCCCAGCTGATGAATTACCAGGGTCGAGTAAACAAATTTTCCTAATCTTTCTGTTCAAGCGCCATCTAC | 0.252 RPM ratio (pull-down/input)
12 | GATGATTGTTCTCCCAGCTGATGAATTACCGCATTCGAGTAAACAAATTTTCCTAATCTTTCTGTTCAAGCGCCATCTAC | 5.89 RPM ratio (pull-down/input)
13 | GATGATTGTTCTCCCAGCTGATGAATTTTGCTTATCGAGTAAACAAATTTTCCTAATCTTTCTGTTCAAGCGCCATCTAC | 6.46 RPM ratio (pull-down/input)
14 | GATGATTGTTCTCCCAGCTGATGAATTTTGTGATTCGAGTAAACAAATTTTCCTAATCTTTCTGTTCAAGCGCCATCTAC | 5.26 RPM ratio (pull-down/input)
15 | GATGATTGTTCTCCCAGCTGATGAATTAAGGGAGTCGAGTAAACAAATTTTCCTAATCTTTCTGTTCAAGCGCCATCTAC | 0.249 RPM ratio (pull-down/input)
16 | GATGATTGTTCTCCCAGCTGATGAATTTGCAAATTCGAGTAAACAAATTTTCCTAATCTTTCTGTTCAAGCGCCATCTAC | 0.496 RPM ratio (pull-down/input)

Row | Sequence | binding signal
17 | GATGATTGTTCTCCCAGCTGATGAATTGGAGTACTCGAGTAAACAAATTTTCCTAATCTTTCTGTTCAAGCGCCATCTAC | 0.523 RPM ratio (pull-down/input)
18 | GATGATTGTTCTCCCAGCTGATGAATTCTCTGCATCGAGTAAACAAATTTTCCTAATCTTTCTGTTCAAGCGCCATCTAC | 0.793 RPM ratio (pull-down/input)
19 | GATGATTGTTCTCCCAGCTGATGAATTGCAGCCTTCGAGTAAACAAATTTTCCTAATCTTTCTGTTCAAGCGCCATCTAC | 2.83 RPM ratio (pull-down/input)
20 | GATGATTGTTCTCCCAGCTGATGAATTTCTTTGTTCGAGTAAACAAATTTTCCTAATCTTTCTGTTCAAGCGCCATCTAC | 2.28 RPM ratio (pull-down/input)
21 | GATGATTGTTCTCCCAGCTGATGAATTTTTTATTTCGAGTAAACAAATTTTCCTAATCTTTCTGTTCAAGCGCCATCTAC | 0.301 RPM ratio (pull-down/input)
22 | GATGATTGTTCTCCCAGCTGATGAATTATGATTGTCGAGTAAACAAATTTTCCTAATCTTTCTGTTCAAGCGCCATCTAC | 4.27 RPM ratio (pull-down/input)
23 | GATGATTGTTCTCCCAGCTGATGAATTTATTTTGTCGAGTAAACAAATTTTCCTAATCTTTCTGTTCAAGCGCCATCTAC | 5.94 RPM ratio (pull-down/input)
24 | GATGATTGTTCTCCCAGCTGATGAATTGTTATTGTCGAGTAAACAAATTTTCCTAATCTTTCTGTTCAAGCGCCATCTAC | 6.63 RPM ratio (pull-down/input)
25 | GATGATTGTTCTCCCAGCTGATGAATTCTAATCATCGAGTAAACAAATTTTCCTAATCTTTCTGTTCAAGCGCCATCTAC | 0.567 RPM ratio (pull-down/input)
26 | GATGATTGTTCTCCCAGCTGATGAATTATGAATTTCGAGTAAACAAATTTTCCTAATCTTTCTGTTCAAGCGCCATCTAC | 1.57 RPM ratio (pull-down/input)
27 | GATGATTGTTCTCCCAGCTGATGAATTATACTTGTCGAGTAAACAAATTTTCCTAATCTTTCTGTTCAAGCGCCATCTAC | 1.05 RPM ratio (pull-down/input)
28 | GATGATTGTTCTCCCAGCTGATGAATTCGCATCTTCGAGTAAACAAATTTTCCTAATCTTTCTGTTCAAGCGCCATCTAC | 5.81 RPM ratio (pull-down/input)
29 | GATGATTGTTCTCCCAGCTGATGAATTTCTTAGCTCGAGTAAACAAATTTTCCTAATCTTTCTGTTCAAGCGCCATCTAC | 0.342 RPM ratio (pull-down/input)
30 | GATGATTGTTCTCCCAGCTGATGAATTTTGTTGTTCGAGTAAACAAATTTTCCTAATCTTTCTGTTCAAGCGCCATCTAC | 8.13 RPM ratio (pull-down/input)
31 | GATGATTGTTCTCCCAGCTGATGAATTTGCTTCTTCGAGTAAACAAATTTTCCTAATCTTTCTGTTCAAGCGCCATCTAC | 2.97 RPM ratio (pull-down/input)
32 | GATGATTGTTCTCCCAGCTGATGAATTTATCCGTTCGAGTAAACAAATTTTCCTAATCTTTCTGTTCAAGCGCCATCTAC | 0.58 RPM ratio (pull-down/input)
